Bioassay records (PubChem)
Peg3 prom inh = Peg3 promoter-driven luciferase inhibitors, primary screen, cell-based, HeLa, luciferase luminescence. HeLa PEG-Prom luciferase reporter, overnight. inhibition, % at 20 µM. actives 1.7% (n = 360,000);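 active means inhibition of at least 50% at 20 µM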
HIF-2a inh = HIF-2a reporter inhibitors, primary screen, luminescence, 786-0 RCC cells | 786-0 RCC cells HIF-2a reporter, luciferase luminescence, overnight | inhibition, % at 18.8 µM | actives 0.72% (n = 360,000);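 active means inhibition of the luminescence signal of 40% or more relative to plate controls, in a single-dose primary screen at 18.75 µM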
CF NFkB inh = inhibitors of PAF-induced NF-kB signaling, primary screen, cell-based, GFP fluorescence, uHTS. KKLEB NF-kB-GFP reporter, GFP fluorescence overnight. AID 588850, 2011. inhibition, % at 5 µM. actives 0.86% (n = 360,000);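 active means at least 50% inhibition at 5 µM, scaled per plate between neutral and stimulator controls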;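 further: PAF is a Pseudomonas aeruginosa culture filtrate used as stimulus; plate controls were PAF-stimulated DMSO wells for no effect and unstimulated DMSO wells for full effect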
MITF TRPM1 inh = inhibitors of MITF-dependent TRPM1 promoter reporter, primary screen, cell-based, SK-MEL-5, single point, luciferase; SK-MEL-5 TRPM1 promoter luciferase, 24 h; inhibition, % at 12.5 µM; actives 0.83% (n = 330,000); AID 488899, 2010;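 active means mean inhibition across replicates of 60% or more, whatever share of single replicates reaches that level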
KKLEB cytotox = cytotoxicity in KKLEB CF airway cells, primary screen, cytotoxicity control for CF NF-kB inhibitor project, cell-based, uHTS, fluorescence assay plates; actives 0.36% (n = 360,000); KKLEB CF airway cells viability, ATPlite luminescence, overnight; active compounds read low; cells stimulated with P. aeruginosa culture filtrate; AID 602141, 2011; activity change (cytotoxicity), % at 5 µM;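 active means corrected activity change at or below -50% at 5 µM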
B2AR ag = beta2AR agonists driving receptor internalization, primary screen, cell-based, FAP fluorogen, flow cytometry. Beta-2 adrenergic receptor (Homo sapiens), P07550. Am2.2-beta2AR cells. response, % (no concentration beside the values). actives 0.43% (n = 340,000). AID 504454, 2011;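 active means response above a set limit, near 3 SD of response in nonfluorescent compounds, cut at about 42% in these data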
Target sequence (P07550 whole entry, looked up): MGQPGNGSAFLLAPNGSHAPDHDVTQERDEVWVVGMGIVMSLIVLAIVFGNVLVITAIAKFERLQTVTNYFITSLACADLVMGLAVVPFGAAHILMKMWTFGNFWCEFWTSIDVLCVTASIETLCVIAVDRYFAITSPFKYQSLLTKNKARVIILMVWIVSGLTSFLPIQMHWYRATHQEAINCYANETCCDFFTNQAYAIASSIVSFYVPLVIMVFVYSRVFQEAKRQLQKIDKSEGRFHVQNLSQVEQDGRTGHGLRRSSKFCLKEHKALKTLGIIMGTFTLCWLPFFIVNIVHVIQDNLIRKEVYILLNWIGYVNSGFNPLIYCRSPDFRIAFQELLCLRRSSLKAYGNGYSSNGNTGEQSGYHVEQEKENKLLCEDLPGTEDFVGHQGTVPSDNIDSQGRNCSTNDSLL
Starred values were filed as active, the others as inactive; · = no result shown. Shown are actives, neighbours in structure and some others; about 2.8% of the full set was active somewhere.

SMILES	Peg3 prom inh	HIF-2a inh	CF NFkB inh	MITF TRPM1 inh	KKLEB cytotox	B2AR ag
NC(Cc1ccccc1)c1csc(Nc2ccc(C(F)(F)F)cn2)n1 (stereo not drawn)	99.9*	4.6	0.7	·	3.1	·
COc1ccc(NC(=O)CCCN2C(=O)/C(=C\c3ccco3)SC2=S)cc1	21.1	61.3*	5.4	6.4	-0.6	-2.7
CC(C)(C)C1=CC(=O)C(=O)C(C(C)(C)C)=C1	73.4*	42.0*	39.8	·	-13.1	110.0*
CCOC(=O)N1CCN(C(=O)C[C@@H]2C[C@@]3(C(=O)OC)CCCCC=C3N(Cc3ccc(Cl)cc3Cl)C2=O)CC1	·	10.6	·	·	·	·
O=C1NC(=S)SC1=Cc1ccccc1Cl	-79.2	-140.8	43.7	-3.9	-0.9	25.1
O=C(Nc1cccnc1)Nc1cccc(F)c1	-26.2	-72.9	-1.7	-1.4	-9.8	3.6
Cc1nn(-c2ccc(F)cc2)c2nc(N)c(C#N)c(-c3cccs3)c12	84.2*	10.1	14.5	7.6	-15.4	21.0
COc1ccc(-c2csc3ncnc(Nc4ccc(O)cc4)c23)cc1	2.2	21.2	32.1	13.4	-2.2	-7.8
CCc1nc2c(OCCC3CCCCC3)cccn2c1N(C=O)Cc1ccccc1	66.3*	11.6	39.3	·	-23.9	·
CCc1nc2ccc(C(=O)NCCNC(C)=O)cn2c1N(CCC(C)C)CCN(C)C	-5.4	11.0	1.7	·	4.2	·
CC(C)(C)C1=CC(=Nc2ccccc2N)C=C(C(C)(C)C)C1=O	12.1	11.1	-0.5	0.9	-0.8	3.3
O=C(Nc1ccc(C(O)(C(F)(F)F)C(F)(F)F)cc1)c1ccc(Cl)c([N+](=O)[O-])c1	57.7*	-51.2	0.3	3.8	-0.6	38.1
CC(C)Nc1ncnc2c1ncn2[C@H]1CN(Cc2cccnc2)C[C@@H](CO)O1	-7.3	8.8	-6.0	·	-2.0	·
CCCC#Cc1ccc2c(c1)O[C@@H](CN(C)Cc1ccc3c(c1)OCO3)[C@H](C)CN([C@@H](C)CO)S2(=O)=O	62.5*	15.2	32.4	·	-21.9	·
Cc1ccc(C2C(/C=C3/SC(=S)NC3=O)=C(c3cccs3)Oc3ccccc32)cc1 (stereo not drawn)	45.9	-44.7	63.5*	7.9	-37.9	11.0
O=P(CCCCCCCCCP(=O)(c1ccccc1)c1ccccc1)(c1ccccc1)c1ccccc1	67.3*	13.9	9.0	40.6	-11.2	17.9
CCOC(=O)c1c(C(F)(F)F)cc(-c2ccc(F)cc2)nc1C	-4.3	-28.3	-10.4	-7.5	0.3	-5.6
COc1ccc(OCC(=O)NNC(=O)c2cccs2)cc1	2.8	9.7	1.7	6.6	4.4	2.2
COC(=O)c1ccccc1NC(=O)CSCC(=O)Nc1ccccc1	10.8	23.0	-3.5	11.3	-69.2*	31.4
CC(O)(c1cccc(F)c1)c1nc(-c2cncnc2)cs1 (stereo not drawn)	6.6	13.2	10.7	·	-4.9	·
CC(N)c1csc(NC(=O)Nc2cccc(C(F)(F)F)c2)n1 (stereo not drawn)	78.0*	10.2	18.7	·	-18.5	·
Oc1ccc(/C=N/NC(=S)Nc2cccnc2)c(O)c1O	11.8	21.3	-0.2	26.6	5.6	67.3*
COc1ccccc1CNC(=O)C1(C)CCN1Cc1ccc(OC(F)(F)F)cc1 (stereo not drawn)	-2.5	-2.2	12.5	·	-6.2	·
Cc1ccc(NC(=O)CN2CCN(S(=O)(=O)c3ccc4c(c3)OCCO4)CC2)c(C)c1	-28.3	-20.0	-8.9	·	13.8	·
CCc1ccc(/C=C2\SC(=S)N(CCCC(=O)NCCCN3CCOCC3)C2=O)cc1	83.6*	82.7*	10.4	·	-7.8	·
SMILES	Peg3 prom inh	HIF-2a inh	CF NFkB inh	MITF TRPM1 inh	KKLEB cytotox	B2AR ag
O=C(N/N=C/c1cc(Cl)ccc1O)c1ccc(Br)cc1	45.5	-43.8	57.2*	40.2	-31.1	-7.3
N#Cc1c(-c2ccccc2)c(C#N)c2nc3ccccc3n2c1N	32.8	5.8	4.5	8.2	6.1	2.2
CCNc1cc(N2CCCC2)ccc1[N+](=O)[O-]	7.6	11.7	4.4	0.4	-2.3	-0.4
O=C(CN1c2ccccc2Sc2ccccc21)NNC(=O)Nc1cccc(Cl)c1	51.5*	37.4	27.8	2.4	-8.4	-0.7
Cc1ccc(NC2=Nc3ccccc3N3C2=Nc2c(c(C)nn2-c2ccccc2)C3c2ccc(O)c(O)c2)cc1 (stereo not drawn)	88.1*	14.5	-36.5	12.8	16.2	-0.2
C[C@H](CO)N1C[C@H](C)[C@@H](CN(C)C(=O)Nc2ccc(C(F)(F)F)cc2)Oc2c(NC(=O)Nc3ccc(C(F)(F)F)cc3)cccc2C1=O	56.0*	8.4	4.8	-5.5	-20.1	5.6
CC(C)(C)c1ccccc1NC(=O)Nc1nc(C(N)Cc2ccc(F)cc2)cs1 (stereo not drawn)	97.6*	-5.2	27.6	·	-10.0	·
Cc1ccc(/C=C2\SC(=S)N(CCCC(=O)Nc3nccs3)C2=O)cc1	-14.6	48.5*	2.9	2.9	-4.2	-1.9
Cc1ccc(OCC(=O)Nc2ccc(S(=O)(=O)N3CCOCC3)cc2)c(C)c1	14.3	5.3	-6.3	-3.1	8.1	1.9
NC(Cc1ccc(F)cc1)c1csc(Nc2cc(NCc3ccco3)ncn2)n1 (stereo not drawn)	70.3*	13.7	22.8	·	-21.0	·
CC(C)c1ccccc1NC(=O)Nc1nc(C(N)Cc2ccc(C(F)(F)F)cc2)cs1 (stereo not drawn)	108.4*	13.6	32.5	·	-23.9	·
